# Rows were chosen to be rich in hits. Some 10% of all compounds tested hit in one or more screens of this group.
# BAZ2B inh = BAZ2B (human) inhibition; AlphaScreen BAZ2B-H3K14Ac peptide displacement; actives 4.4% (n = 360,000); Q9UIF8; Potency, µM (series often up to 114 µM), without a hit: top-dose activity change, negative = inhibition, actives largely listed as inhibitors; also: % is scaled to controls: 0 for no effect and ±100 for the full control effect; nearly all actives have a fitted effect of over 60% in size
#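 Compounds, titrated to a top concentration of 110 uM, were incubated 30 min at room temperature with preformed BAZ2B/acetyl-K14 H3 peptide complex (50 nM each). Proximity signal was measured by AlphaScreen after 20 min with beads.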
# GLS inh = blocks human kidney-isoform glutaminase activity; Potency, µM (top dose mostly 45.5 µM), for the others: at the top dose activity change, negative = inhibition, hits mostly inhibitors; GLS enzymatic activity, qHTS titration; O94925; actives 0.21% (n = 410,000); also: % is scaled to controls: 0 for no effect and ±100 for the full control effect
# Target sequence (O94925 whole entry, looked up, canonical isoform): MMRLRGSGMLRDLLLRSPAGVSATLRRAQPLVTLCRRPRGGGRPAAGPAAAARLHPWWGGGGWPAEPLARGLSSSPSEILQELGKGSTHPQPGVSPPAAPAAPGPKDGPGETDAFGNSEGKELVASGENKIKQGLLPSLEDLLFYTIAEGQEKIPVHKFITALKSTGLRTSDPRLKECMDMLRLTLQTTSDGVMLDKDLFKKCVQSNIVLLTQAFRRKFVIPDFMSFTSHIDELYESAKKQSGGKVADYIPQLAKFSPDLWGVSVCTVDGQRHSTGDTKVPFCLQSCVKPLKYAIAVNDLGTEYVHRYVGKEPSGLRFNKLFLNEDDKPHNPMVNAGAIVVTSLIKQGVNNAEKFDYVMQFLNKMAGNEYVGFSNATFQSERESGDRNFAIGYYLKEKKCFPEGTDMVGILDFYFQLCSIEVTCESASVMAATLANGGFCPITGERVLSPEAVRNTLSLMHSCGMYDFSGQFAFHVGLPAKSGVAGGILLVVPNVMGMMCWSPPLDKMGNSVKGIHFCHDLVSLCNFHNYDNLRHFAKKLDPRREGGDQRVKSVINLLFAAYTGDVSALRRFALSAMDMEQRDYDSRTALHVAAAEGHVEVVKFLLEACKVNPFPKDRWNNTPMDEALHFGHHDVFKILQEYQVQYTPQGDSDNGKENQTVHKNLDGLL
#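 Read-out is an Amplex red fluorescence increase coupled through glutamate oxidase and HRP, measured before and after 30 min room-temperature incubation. hKGA is in 45 mM KH2PO4 (pH 8.2) with 0.02% Tween-20; glutamine added as 1mM solution.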
# G9a block = blocks human histone lysine methyltransferase G9a. actives 8.8% (n = 350,000). G9a H3K9 monomethylation, AlphaScreen, 2 h. Q96KQ7. Potency, µM (doses to about 102 µM), for the others: at the highest dose activity, negative = inhibition, most hits filed as inhibitors; also: % is scaled to controls: 0 for no effect and ±100 for the full control effect; nearly all actives have a fitted effect of over 75% in size
#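 G9a (20 nM) was preincubated 15 min with compound, then reacted 2 h at room temperature with 500 nM biotin-H3K9 peptide and 20 µM SAM. Monomethyl-H3K9 detected by AlphaScreen using anti-H3K9me1 antibody.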
# JMJD2A Tudor inh = JMJD2A Tudor domain (human) inhibition; actives 4.4% (n = 390,000); AID 504339; Potency, µM (highest dose often 114 µM), without a hit: top-dose activity change, negative = inhibition, actives largely listed as inhibitors; AlphaScreen JMJD2A-Tudor / H3K4me3 peptide binding; O75164; also: % is scaled to controls: 0 for no effect and ±100 for the full control effect; nearly all actives have a fitted effect of over 50% in size
# HP1b binding inh = blocks HP1-beta chromodomain binding to methylated histone tails; P83916; AlphaScreen HP1-beta / biotin-H3K9me3 peptide binding; Potency, µM (top dose mostly 114 µM), for inactives: at the top dose activity change, negative = inhibition, usual class: inhibitors; actives 0.56% (n = 390,000); AID 540317; also: nearly all actives have a fitted effect of over 70% in size
#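 HP1-beta protein (50 nM final) preincubated 30 min at room temperature with biotinylated H3(1-18)K9me3 peptide (50 nM) in PBS pH 7.4, 0.01% Tween-20, then compound added for 30 min. AlphaScreen streptavidin donor/nickel chelate acceptor beads (10 ug/mL final), 30 min dark, luminescence read.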
# * = called active by the depositor; ? = inconclusive; nt = no result shown; [ ] = dose if it differs, or a comment. Calls follow the shape of the dose curve; as a rule, active = well fitted curve in the direction sought with a large enough effect; inconclusive = small, poorly fitted or top-dose-only effect, or another doubt; inactive = no such curve, though single readings can be large; an effect the other way counts as inactive or inconclusive. Potency is read from the fitted curve at half-maximal effect.
SMILES,BAZ2B inh,GLS inh,G9a block,JMJD2A Tudor inh,HP1b binding inh
Cc1nc2c(C(=O)NCc3ccc(F)cc3)c[nH]n2c(=O)c1Cl,3%,8%,50µM*,-17%,14%
CC(=O)N1CCC(C(=O)N2CCN(S(=O)(=O)c3ccc(F)cc3)CC2)CC1,-33%,-1%,-1%,-1%,-4%
COC(=O)N/N=C/c1cc(C)n(-c2ccccc2)c1C,-31%,13%,-16%[59 µM],-25%,6%
CCN(CC)S(=O)(=O)c1cccc(C(=O)N/N=C/c2cc(OC)c(O)c(OC)c2)c1,1%,42%,10µM*,-20%,15%
CSCc1ccc(C(=O)NC(C)c2cnn(-c3ccccn3)c2C)o1 (stereo unspecified),-5%,-4%,35µM*,3%,43%
C=CCn1c(COc2ccccc2)nnc1SCC(=O)Nc1ccc2c(c1)OCCO2,-27%,2%,0%,-13%,9%
COc1ccc(OC)c(NC(=O)Cn2c(=O)c3cccn3c3ccccc32)c1,-6%,-13%,-11%[59 µM],-19%,0%
Cc1nc2ccccc2n1C1CCN(C(=O)Nc2ccccc2)CC1,-15%,0%,?,4%,29%
O=C(NCc1ccc2c(c1)OCO2)C(C(=O)c1ccccc1)n1cc(Cl)ccc1=O (stereo unspecified),-5%,11%,50µM*,-7%,34%
Cc1cccc2c1N(C(=O)CN1C(=O)c3ccccc3C1=O)C(C)(C)c1ssc(=S)c1-2,?,9%,-95%[59 µM],?,?
CC(=O)Nc1ccc(C=NNC(=O)CCCC(=O)NN=Cc2ccc(NC(C)=O)cc2)cc1,nt,4%,nt,-11%,16%
CCc1nnc2c(Nc3ccc(N(CC)CC)cc3C)nc3ccccc3n12,32µM*,3%,18µM*,16µM*,?
O=C(NCc1cccs1)c1ccc2c(c1)N(Cc1ccccc1Cl)C(=O)c1ccccc1S2,2%,2%,-33%[59 µM],1%,25%
Cc1c(C(=O)Nc2ccc(F)c(Cl)c2)sc2nc3n(c(=O)c12)CCC3,-13%,-7%,-1%[59 µM],-12%,40%
O=C(N/N=C/c1coc2ccccc2c1=O)c1cc(Br)c(O)c(Br)c1,-39%,-24%,50µM*,-33%,23%
CCc1ccc(-n2c(=S)sc3c(=O)[nH]c(SCC(=O)NC4CCCCC4)nc32)cc1,nt,3%,nt,nt,nt
Cc1ccc2oc(=O)c(/C=C(\O)C(C)(C)C)nc2c1,?,-22%,?,-6%,37%
O=[N+]([O-])c1cc(F)cc(F)c1Nc1cc(F)cc(F)c1,nt,3%,nt,45µM*,?
Cc1nc(-c2ccc([S+](=O)([O-])N3CCN([S+](=O)([O-])c4c(F)cccc4F)CC3)s2)cs1,nt,nt,nt,-10%,nt
NC1=NC(S)C2N=CN=C2N1 (stereo unspecified),nt,-16%,25µM*,nt,nt
Cc1ccc(-c2nc3ccccc3[nH]2)s1,-3%,-9%,7.9µM*,-2%,54%
CCc1ccc(NC(=S)N(CCN2CCOCC2)Cc2ccccc2F)cc1,-22%,4%,1%,-18%,9%
CCOC(=O)c1c(NC(=O)C2CCCO2)sc(C)c1C (stereo unspecified),-4%,12%,-1%,-16%,18%
COc1ccc(S(=O)(=O)N2CCOCC2)cc1NC(=O)CSc1n[nH]c(C(C)C)n1,-7%,-12%,28µM*,-8%,11%
CC1Cc2ccccc2N1C(=S)Nc1cccc(S(=O)(=O)N(C)C)c1 (stereo unspecified),-21%,14%,40µM*,-35%,14%
SMILES,BAZ2B inh,GLS inh,G9a block,JMJD2A Tudor inh,HP1b binding inh
Cc1ccc(C)c(NC(=O)CSc2c3c(nc4ccc(Cl)cc24)CCCC3)c1,nt,-6%,-8%[59 µM],-16%,22%
C/C(=N\Nc1ccc(Cl)c(C(=O)O)c1)c1ccc(Br)s1,?,39%,35µM*,28µM*,?
COc1ccc(-n2nc3ccc(N)cc3n2)cc1Cl,0%,1%,-1%[0.501 µM],35%,55%
Cc1ccc(C)c(S(=O)(=O)N=Nc2c(O)[nH]c3ccccc23)c1,-27%,-18%,8.9µM*,-15%,27%
CC1(C(=O)NCc2ccccc2Br)CCN1C(=O)CCc1ccc(Cl)cc1Cl (stereo unspecified),nt,-12%,nt,nt,nt
O=C(CN(CCc1ccccc1)Cc1ccccc1)Oc1ccccc1P(=O)(O)O,2%,21%,13%,-20%,65%
O=C(O)c1cccc(NC(=S)N/N=C/c2ccccc2OCc2ccc(Br)cc2)c1,50µM*,56%,?,50µM*,?
O=C(COC(=O)Cc1c(F)cccc1Cl)Nc1nnc(-c2ccccc2)o1,0%,10%,14%[59 µM],-14%,40%
CC1=NN(c2ccccc2)C(=O)/C1=C/c1ccc[nH]1,11µM*,-1%,22µM*,16µM*,16µM*
O=S(=O)(c1ccc(Br)cc1)c1nc(-c2ccco2)oc1NCC1CCCO1 (stereo unspecified),?,-6%,35µM*,-8%,35%
COC(=O)C1=C(C(=O)OC)[C@@H]2N(C)c3ccc(OC)cc3[C@@]23C[C@@H](C(=O)OC)N(C(=O)c2ccc(Br)cc2)C3=N1,20µM*,40%,?,13µM*,-23%
C#CCOCCOCCOCCNc1nc(N2CCN(C(=O)C(Cc3cc4ccccc4[nH]3)n3cc(C(N)Cc4ccc(O)cc4)nn3)CC2)nc(N2CCN(C(=O)C(Cc3cc4ccccc4[nH]3)n3cc(C(N)Cc4ccc(O)cc4)nn3)CC2)n1 (stereo unspecified),11µM*,-6%,-28%[12.7 µM],8.9µM*,-36%
Cc1nnc(NC(=O)C2CCCO2)s1 (stereo unspecified),1%,-5%,8.9µM*,-19%,-5%
Cc1ccc(-c2ccc(OC(=O)c3ccc(=O)[nH]c3)c(C)c2)cc1,3%,-5%,25%,2%,47%
COc1ccc(C(=O)Nc2ccc(S(=O)(=O)N3CCOCC3)cc2)cc1OC,1%,5%,-11%,-15%,14%
CC(C)c1ccc(NC2CCCN(C(=O)c3ccsc3)C2)cc1 (stereo unspecified),-18%,-12%,-11%,?,14%
Cc1ccc(C)n1-c1nnc(N2CCCC(C(=O)NCc3ccc(F)cc3)C2)s1 (stereo unspecified),-4%,-17%,2%[59 µM],-24%,-10%
COc1cccc(N2CCN(C(=O)c3ccc4nc(N5CCCCC5)sc4c3)CC2)c1,-6%,12%,40µM*,?,-10%
COc1cccc(C(=O)Nc2nc3nc(C)c(C)c(=O)n3[nH]2)c1,?,-11%,?,89µM*,19%
CC(Sc1nnc2n1CCCCC2)C(=O)Nc1ccc(S(N)(=O)=O)cc1 (stereo unspecified),5%,1%,45µM*,-11%,9%

# Screens (PubChem)
